Among all 69,000 compounds or so, about 8,600 (12%) showed an effect of 50% or more. The sample holds strong results, similar compounds and a random draw of the others, so the mix is not that of the screen.
system: Plasmodium berghei; assay: Screen against P. berghei liver stage (PbLuc), transformed with Luciferase, at 10uM; format: functional, HepG2; settings: tested at 10 uM

| Compound | INHIBITION |
| --- | --- |
| COC(=O)c1ccoc1COC(=O)CCc1ccc(OC)c(OC)c1 | -1.58% |
| Cn1nccc1C(=O)N1CCCC1c1[nH]ncc1C(N)=O (centres undefined) | -31% |
| COCCCC1CCCN(C(=O)CCc2csc(N)n2)C1 (centres undefined) | 35.8% |
| Cc1cc(C)c(CNC(=O)N2CCN(c3nccs3)CC2)c(=O)[nH]1 | -5.6% |
| Cc1cccc(CN2CC3(CCN(S(=O)(=O)C4CC4)CC3)OCC2=O)n1 | 7.53% |
| O=c1occ(CN2CCCCCC2)c(O)c1CN1CCCCCC1 | 25.8% |
| Cc1cnc2c(c1NCc1cccnc1)c(=O)n(C)c(=O)n2C | 71.8% |
| Nc1nonc1C(=O)N1Cc2ccccc2OC2(CCOCC2)C1 | 8.72% |
| NC(=O)Cn1cc(NC(=O)N2CCSCC2)cn1 | -15% |
| CCC(=O)c1ccc(OCC(=O)NCC2CCCO2)cc1 (centres undefined) | 3.48% |
| Cn1cc(CN2CCCC(CCc3ccc(F)cc3F)C2)cn1 (centres undefined) | 43% |
| c1ccc(CN2CCCC3(CCN(Cc4cccs4)C3)C2)nc1 (centres undefined) | 21.1% |
| COc1ccc(C(=O)N2CCCC(NC(=O)C(C)C)C2)c(O)c1 (centres undefined) | -9.19% |
| O=C(CCc1ccccc1F)N1CCC(Nc2cccnn2)CC1 | 1.78% |
| Cc1ccc(C)c(C(=O)N2CCOC(CCN(C)C)C2)c1 (centres undefined) | 37.6% |
| COCCN1CCC2(CC1)CN(C(=O)c1ccco1)CCO2 | 51.9% |
| Cc1cccc(C)c1OCC(O)CNCc1c(C)nn(C)c1N(C)C (centres undefined) | 19.4% |
| COCCOc1ncccc1NCc1nc2ccccc2n1C | -16% |
| COc1cc(N2CC[C@@H]3O[C@@H](C(=O)NC(C)C)C[C@@H]32)ncn1 | -4.32% |
| Cc1ccc(-c2nc(CCNC(=O)NC3CCC(O)CC3)co2)cc1 (centres undefined) | 68.8% |
| Cn1cc(C(=O)Nc2cccc(Oc3ccncc3)c2)ccc1=O | 51.5% |
| O=C(CC1CCc2ccccc21)N1CCC(O)(c2cccnc2)CC1 (centres undefined) | 6.83% |
| COCCNc1ncc(-c2cccc(OC)c2)c(-c2nccn2C)n1 | 3.48% |
| CCS(=O)(=O)N1CC[C@]2(C[C@@H](OCC3CC3)CO2)C1 | 15.1% |
| CS(=O)(=O)CCN1CCC(Nc2c(Cl)cccc2C#N)CC1 | 52.6% |
| CCOCC1CN(CCN(C)C)Cc2cnn(CC3CCCC3)c21 (centres undefined) | 41.2% |
| CN1CCN(C(=O)c2n[nH]c3c2CN(Cc2nccs2)CC3)CC1 | -105% |

| Compound | INHIBITION |
| --- | --- |
| O=C(CCc1cc(O)no1)N1CCC(Cc2ccc(F)cc2)CC1 | -3.12% |
| Cc1cc(C)n(-c2nc(C(=O)NCCS(=O)(=O)N3CCCCC3)cs2)n1 | 0.696% |
| Fc1cccc(CN2C[C@@H]3CN(c4ncccn4)C[C@@H]3C2)c1 | 28.5% |
| O=C(C1CCOCC1)N1C[C@H]2CCC[C@@]2(COc2ccccn2)C1 | 13.6% |
| Cc1cn2nc(N3CCCC3Cn3nc(C)nc3C)sc2n1 (centres undefined) | -39.7% |
| O=C(CCc1c(F)cccc1F)N1CCCCC1Cn1cccn1 (centres undefined) | 15.6% |
| CC(C)OC(=O)[C@@H]1CCN(C(=O)c2ccccn2)[C@@H]1c1ccc(F)cc1 | -18.8% |
| Cc1noc(C)c1CN1CCN(Cc2nc(C3CC3)no2)CC1 | 72.2% |
| COc1ccc(-c2nc3c([nH]2)CCNC3C(=O)O)c2ccc(C)nc12 (centres undefined) | 36.6% |
| CCc1[nH]ncc1C(=O)N1CCCC(n2ccnc2C)C1 (centres undefined) | 7.12% |
| O=C1COC2(CCN(Cc3ccncc3)CC2)CN1 | -55% |
| CC(=O)N1CCC1c1cc(NC2CCOCC2)nc(C)n1 (centres undefined) | 11.65% |
| Cc1ccc(Cl)c(CN2CCN(C)C(C(=O)O)C2)c1F (centres undefined) | -4.52% |
| COCc1cnc2n1CCN(C(=O)c1cn(C)c3ccccc13)C2C (centres undefined) | 16.8% |
| COCCn1ccc(NCc2sccc2C)n1 | -60.1% |
| Cn1cc(CN2CCc3ncnc(N4CCCC4)c3CC2)cn1 | 30.5% |
| CN(C)CCO[C@H]1CN(C(=O)c2cscn2)[C@@H]2COC[C@H]12 | -16.1% |
| O=C(Cn1cc(I)cn1)N1CCNC1=O | -28% |
| CC(C)Nc1nc2c(c(N(C)C)n1)CCN(C(=O)c1cc[nH]n1)CC2 | 50.7% |
| CN1CCc2c(C#N)c(NCCc3ccccc3)n3cnnc3c2C1 | 60.7% |
| O=C(CCCn1cccn1)N1C[C@@H](O)[C@H](Oc2cccc(F)c2)C1 | 32.8% |
| CN(CCOc1cccc(F)c1)Cc1nc2c(cnn2C)c(=O)[nH]1 | 55.2% |
| C[C@@H]1CN(Cc2cc(C3CCCCC3)no2)CC[C@@]1(O)C1CC1 | 63.3% |
| Cc1nnsc1C(=O)NCc1cccnc1N1CCCC(O)C1 (centres undefined) | 66.3% |
| CCc1nnc2n1CCN(C(=O)c1ccc3cc[nH]c3c1)C2 | -7.53% |
| CCn1ncc(CN2CCC(O)(Cn3ccc4ncccc43)CC2)c1C | 19.6% |
| Cc1nc(N2CCN(C)CC2)ncc1C(=O)N1C[C@@H](C)[C@@](C)(O)C1 | 34.9% |
